# According to the supplement of paper PMC6555819:
# Columns and labels:
# Test in all cases: PBM binding z-score (relative to random genomic background probes); higher = stronger binding; sequences stand for … in GC…GCGATTGACAGCGTAGAATGAAGG
# [1] = tested on: FXR:RXRa (NR concentration 270 nM, RXRa partner concentration 90 nM)
# In short: (§1)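 Custom Agilent 4×180K protein-binding microarrays carried double-stranded probes, each with a 34-nt variable region. These regions held direct-repeat seeds, single-nucleotide variants, half-site ablations and random human genomic background sequences. Ligand-free nuclear receptor dimers were incubated on the arrays for 1 h, antibodies against each partner (one per run) detected binding, and scanned fluorescence was regression-normalized. Binding z-scores take the random background probes as reference.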
# [2] = tested on: LXRa:RXRa (NR concentration 270 nM, RXRa partner concentration 90 nM)
# In short: as §1
# [3] = tested on: LXRa homodimer (NR concentration 270 nM)
# In short: as §1
# [4] = tested on: LXRb:RXRa (NR concentration 270 nM, RXRa partner concentration 90 nM)
# In short: as §1
# [5] = tested on: LXRb homodimer (NR concentration 270 nM)
# In short: as §1
# [6] = tested on: PPARa:RXRa (NR concentration 270 nM, RXRa partner concentration 90 nM)
# In short: as §1
# [7] = tested on: PPARg:RXRa (NR concentration 180 nM, RXRa partner concentration 90 nM)
# In short: as §1
# [8] = tested on: PPARg:RXRa 270nM:90nM, anti-RXR (NR concentration 270 nM, RXRa partner concentration 90 nM)
# In short: as §1
# [9] = tested on: PPARg:RXRa 30nM:10nM, anti-RXR (NR concentration 30 nM, RXRa partner concentration 10 nM)
# In short: as §1
# [10] = tested on: PPARg:RXRa 90nM:30nM, anti-RXR (NR concentration 90 nM, RXRa partner concentration 30 nM)
# In short: as §1
# [11] = tested on: PPARg:RXRa DBDmut IVT, anti-RXR (DBD mutation: RXRa K156A/R161A, NR concentration 270 nM, RXRa partner concentration 90 nM)
# In short: as §1
# [12] = tested on: PPARg:RXRa IVT, anti-PPARg (NR concentration 270 nM, RXRa partner concentration 90 nM)
# In short: as §1
# [13] = tested on: PPARg DBDmut:RXRa IVT, anti-PPARg (DBD mutation: PPARg1 K132A/R137A, NR concentration 270 nM, RXRa partner concentration 90 nM)
# In short: as §1
# [14] = tested on: PPARg DBDmut IVT, anti-PPARg (DBD mutation: PPARg1 K132A/R137A, NR concentration 270 nM)
# In short: as §1
# [15] = tested on: PPARg homodimer (NR concentration 180 nM)
# In short: as §1
# [16] = tested on: PXR:RXRa (NR concentration 270 nM, RXRa partner concentration 90 nM)
# In short: as §1
# [17] = tested on: PXR homodimer (NR concentration 270 nM)
# In short: as §1
# [18] = tested on: RARa:RXR (NR concentration 270 nM, RXRa partner concentration 90 nM)
# In short: as §1
# [19] = tested on: RARa homodimer (NR concentration 270 nM)
# In short: as §1
# [20] = tested on: RARb:RXRa (NR concentration 270 nM, RXRa partner concentration 90 nM)
# In short: as §1
Sequence,PBM binding z-score [1],PBM binding z-score [2],PBM binding z-score [3],PBM binding z-score [4],PBM binding z-score [5],PBM binding z-score [6],PBM binding z-score [7],PBM binding z-score [8],PBM binding z-score [9],PBM binding z-score [10],PBM binding z-score [11],PBM binding z-score [12],PBM binding z-score [13],PBM binding z-score [14],PBM binding z-score [15],PBM binding z-score [16],PBM binding z-score [17],PBM binding z-score [18],PBM binding z-score [19],PBM binding z-score [20]
AGAATGAGGTTACCAAAGAGCAGGGAAACGCTTG,1.71,5.78,-0.463,2.41,-0.39,3.05,2.22,2.47,0.623,1.44,3.47,2.96,0.794,-0.0129,0.046,1.05,-0.21,1.71,-0.396,2
TCGAGTAGGTTACTCGGGGCATTCAGCCAACATA,0.333,0.921,-0.382,0.814,-0.722,1.13,0.392,1.33,1.41,0.94,3.23,2.79,-0.543,-0.378,-0.112,0.641,-0.427,0.651,-1.03,0.57
GCGACTGGGGCAAAGCAGGTTACCAGAAGGTTGG,0.766,0.129,-0.462,0.0356,-1.38,1.3,1.17,1.42,-0.461,0.594,4.49,3.54,-1.13,-0.78,0.00244,0.34,-0.469,0.321,-0.876,1.1
ATATGTAAGTTACATCCGGGTCATTCAGGCTATG,1.87,2.38,0.923,2.19,0.757,2.83,1.41,1.44,0.868,1.01,1.5,2.35,1.58,1.58,1.11,3.02,2.6,2.96,0.872,1.72
CATACAAGGTCAGCTAGGCCAGAGTAGGGACGGC,5.48,4.64,0.878,2.65,0.921,4.45,3.65,3.36,0.947,2.45,2.49,3.08,1.69,1.12,2.33,2.51,0.612,3.43,1.39,4.89
CTAGACAGGTGAAAGGTAACTCAGTCTGGTACGC,0.53,0.864,-0.332,0.732,-0.56,3.4,6.11,6.66,5.12,6.47,1.94,3.43,0.142,0.0221,0.635,0.951,-0.397,1.91,-0.0814,1.22
TCTAGCGGGCCAGAGGGTCACTCAAGAGGTACGG,0.839,0.883,-0.748,1.08,-1.43,2.37,1.3,2.42,1.68,2.48,0.727,0.801,-0.857,-1.59,-0.0821,1.64,-0.599,2.17,-0.431,2.2
CGTCCAAGGTAAAAGGTCAGTGAAGAGATGACGG,3.59,3.34,0.701,3.27,-0.538,5.23,6.53,6.49,4.59,6.15,0.99,3.62,-0.145,0.215,2.6,3.83,0.564,5.16,1.15,4.44
GGAACGAGGACAAAGTTGATAGCATCTGTCGACG,-0.0589,-0.208,-0.722,-0.455,-0.842,2.4,4.11,5.44,3.91,5.14,1.35,1.44,-0.283,-0.95,-0.0718,-0.043,-0.312,0.0802,0.0714,0.942
TCAGACAGGTGAAGGTAACTCGGGTACGCAGTCG,1.07,2.93,0.00206,1.44,-0.167,1.46,0.656,2.33,3.89,3.22,2.75,1.56,-0.468,-0.323,0.71,0.846,0.151,0.795,0.419,1.46
CGTCCAAGGTCAAAGGTAAGTGAAGAGATGACGG,7.07,5.81,0.609,4.33,0.945,6.03,7.34,7,5.4,6.76,3.99,4.46,0.556,-0.194,2.19,4.69,0.799,5.9,0.423,5.23
GCAGACAGGTGAAACGCTGGTAACTCAGGGTGGC,-0.319,0.0267,-0.492,-0.149,-1.44,0.737,0.389,0.0806,-0.77,-0.171,0.871,0.415,-0.505,-0.62,-1.22,-0.38,-0.927,0.0217,-0.662,0.668
CGTCCAAGGTCAGCACGTCAGTGAAAGCGACGTG,5.32,3.11,-0.0642,2.37,-0.16,4.23,2.38,2.91,0.448,1.36,2.18,2.13,0.0717,0.0669,1.85,2.31,0.247,3.39,0.134,4.89
CTCGAAAGGTCGCGCTCAGGTGAGTATACCAAAC,5.56,4.34,0.0163,3.5,0.0326,5.16,3.37,4.57,1.32,2.97,1.22,2.52,1.3,0.149,2.13,3.65,-0.145,4.74,-0.225,4.46
